Shown is part of a subset that was picked to be rich in hits.
Pf Dd2 inh: qHTS Primary assay for Inhibitors of Plasmodium falciparum Dd2 growth in vitro | Potency, µM (titrated, usually from 28.9 µM), for the others: at the highest dose activity, negative = inhibition, usual class: inhibitors | P. falciparum Dd2 growth, SYBR Green, 72 h | 120,000 compounds, 4.3% hits; active = well fitted inhibition curve with a large enough effect;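 note: plate controls were DMSO vehicle for no effect and reference drug for full effect; nearly all actives have a fitted effect of over 65% in size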
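Infected erythrocytes (Dd2, 0.3% parasitemia, 2.5% hematocrit final) are added to compound in RPMI-1640/Albumax II medium, grown 72 h at 37C in low oxygen, then lysed with saponin/Triton-X containing SYBR Green and read by fluorescence.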
* marks the source's active call; other numbers are inactive results; i = inactive; [ ] = dose if it differs, or a comment. Potency is the fitted concentration of half-maximal effect.

SMILES	Pf Dd2 inh
Cn1cc(C(=O)NCc2nnc3n2C(C(=O)NC2CC2)CC3)cn1 (stereo not drawn)	6%
COc1cccc([S+](=O)([O-])N2CCNc3cnc(Nc4ccc(N5CCOCC5)cc4)nc3C2)c1	-17%
CC1=Nc2cc(C(=O)NC3CCC(C)CC3)ccc2Sc2c(C)ccc(C)c21 (stereo not drawn)	11µM*
COc1ccc(-c2cc(N3CCCC(NC(=O)Cc4cccs4)C3)n[nH]2)cc1 (stereo not drawn)	-11%
Cn1nc(-c2ccccc2)cc1[C@H]1CN2CC[C@H]1C[C@@H]2CNS(=O)(=O)c1cccs1	-13%[44.1 µM]
CC(C)C[C@@H]1N[C@H](C(=O)NCc2ccccc2)Cc2cn(Cc3cccnc3)c3cccc1c23	-7%
CCCNC(=O)OC[C@H]1C[C@@H]2CCN1C[C@@H]2c1cc(C(CC)CC)nc(-c2ccncc2)n1	1.4µM*
O=C1CCCCCN1CCC(=O)N1CCOC(CCCc2ccccc2)C1 (stereo not drawn)	-19%
Cc1cc2cccc(C(=O)N3CCc4nc(-c5cn[nH]c5)[nH]c4C3)c2o1	-5%
CCC(CC)c1cc([C@H]2CN3CC[C@H]2C[C@@H]3CNC(=O)c2cc(OC)c(OC)c(OC)c2)nc(-c2ccncc2)n1	-48%
O=C(NC1CCN(c2cc(-c3cccs3)[nH]n2)C1)c1cc2ccccc2[nH]1 (stereo not drawn)	14µM*
CNC(=O)N1CC(c2noc(C3CCCN3C(=O)NCCc3ccccc3)n2)C1 (stereo not drawn)	21%
CCCC1=Nc2cc(C(=O)N3CCC(C)CC3)ccc2Sc2ccc(C)cc21	-23%
COc1ccc(CCCn2ccnc2-c2cn(C3CCNCC3)nn2)cc1	-7%
CCS(=O)(=O)c1ncc(N(Cc2ccccc2)Cc2ccco2)c(C(=O)Nc2ccc(C)c(C)c2)n1	5µM*
CC1=Nc2cc(C(=O)NC3CCCC3)ccc2Sc2ccc(Br)cc21	7.9µM*
O=C1CO[C@H]2CCN(CCCc3ccccc3)CC[C@@H]2N1Cc1ccccc1	4µM*
Cc1nc(-c2cccs2)cc([C@H]2CN3CC[C@H]2C[C@@H]3CNC(=O)c2ccc3c(c2)OCO3)n1	8.9µM*
Cc1cc(C)c2nc(N(Cc3cccnc3)C(=O)Cc3ccccc3)sc2c1	10µM*
COc1cccc(CNC(=O)c2nnn3cc(C)[nH]c(=O)c23)c1	-20%
CCc1ccc(N2CC(c3noc(-c4cccc(OC)c4OC)n3)CC2=O)cc1 (stereo not drawn)	-4%
COCCNc1ccc(-c2nc(-c3ccco3)no2)cc1[N+](=O)[O-]	-21%
COC(=O)CNC(=O)NCCc1noc(C2CC2)n1	-18%
COCCN1Cc2ccc(Nc3ccc(OC)cc3)nc2C(C)(C(=O)NCC2CC2)C1 (stereo not drawn)	i
COc1ccc2[nH]cc(CCNC(=O)C3CC(=O)N(c4n[nH]c5cccc(F)c45)C3)c2c1 (stereo not drawn)	i
SMILES	Pf Dd2 inh
COc1ccc(-c2cnc([C@@H]3COCCN3)[nH]2)cc1	i
N[C@@H]1CCN(Cc2ccccc2OCc2ccc(Cl)cc2)C[C@H]1O	4.5µM*
COc1cccc(CN2CCC3(Cc4ccccc4NC3=O)C2)c1 (stereo not drawn)	-4%[44.1 µM]
O=C(COc1ccccc1)NCCC1CCN(C(=O)Nc2ccccc2)CC1	11µM*
O=C(COc1ccc(Cl)cc1)N1CCC(Oc2ncccc2C(=O)N2CCCCC2)C1 (stereo not drawn)	-5%
CCS(=O)(=O)Nc1ccc(C(=O)N2CC[C@](C)(O)[C@@H](O)C2)cc1	-19%
COc1ccccc1CCC(=O)N1C[C@@H](CO)[C@H](NC(C)=O)C1	6%
CCC(C)NC(=O)CC1=CSC2=NC(C)=C(C(=O)Nc3ccccc3)C(c3cccc(C)c3)N12 (stereo not drawn)	-12%
CCCS(=O)(=O)NCc1cccnc1Oc1ccc(F)c(F)c1	5%
COc1cccc(NC(=O)Cn2c(C)ccc(NC(=O)Nc3ccc(C)cc3)c2=O)c1	-24%
O=C1NCC2(CCN(Cc3cccnc3)CC2)Oc2ccccc21	13%
CCC1=Nc2cc(C(=O)NCCCOC)ccc2Sc2ccc(Br)cc21	-28%
CCCS(=O)(=O)NC[C@H]1C[C@@H]2CCN1C[C@@H]2c1cc(-c2ccccc2Br)nc(C)n1	i
Cc1ccccc1Nc1c(-c2ccc(O)cc2)nc2c(C)cccn12	11µM*
Cc1cc(C(=O)N[C@H](C)c2onc(-c3cccnc3)c2C(=O)O)no1	9%[44.1 µM]
O=C(Nc1ccc(-c2nnc3n2CCCC3)cc1)C1CC1	13%
COc1ccc(NC(=O)C2CC(=O)N(c3n[nH]c4cccc(F)c34)C2)c(OC)c1 (stereo not drawn)	-17%
COc1ccc(C(=O)N2CCOCC3(CN(Cc4ccccc4)C3)C2)cc1	-12%[44.1 µM]
COc1cccc(CNC(=O)C2Cn3cccc3C(=O)N2Cc2ccccc2)c1 (stereo not drawn)	-18%
Cn1c(C(=O)N[C@@H]2COCC[C@H]2Oc2ccc(C#N)cc2)cc(=O)n(C)c1=O	-1%
Cc1cccc(CN2CC[C@@H]3OCC(=O)N(Cc4ccc(O)cc4)[C@H]3CC2)c1	-15%[44.1 µM]
O=C1C(N2CCN(S(=O)(=O)c3cccs3)CC2)CCN1Cc1cccnc1 (stereo not drawn)	-11%
CCCn1nccc1S(=O)(=O)N[C@@H]1CCOC[C@H]1Oc1ccccn1	-5%
Cc1nc(-c2cccc(Cl)c2)n(CC(=O)NCCCc2ccccc2)c(=O)c1CCO	i
O=S(=O)(c1ccccc1)c1nc(-c2ccc(F)cc2)oc1NCc1ccccc1	-10%
SMILES	Pf Dd2 inh
CCc1noc(-c2cn(C3CCN(C(=O)c4ccc(Cl)s4)C3)nn2)n1 (stereo not drawn)	109%
COc1ccc(-c2ccccc2NC(=O)C2CCCN2C(=O)C2(C)CC2)cc1 (stereo not drawn)	-10%
CC(=O)N[C@H]1CC[C@]2(C)CCC([C@H](C)C(=O)N3CCC(C)CC3)[C@H](O)[C@H]2[C@@H]1C (stereo partly drawn)	-6%[44.1 µM]
CC(C)C[C@@H]1N[C@H](C(=O)NCCN2CCOCC2)Cc2cn(Cc3ccccn3)c3cccc1c23	i
O=C(NCc1ccc2c(c1)OCO2)c1ccc2c(c1)N(Cc1ccc(F)cc1)C(=O)c1ccccc1S2=O (stereo not drawn)	i
COc1ccc(CNC(=O)[C@@]23CCCC[C@H]2N(C)C(=O)CC3)cc1	-17%
CC(=O)c1ccc(N2C(=O)N(CC(=O)c3ccc(C)cc3)c3ccccc3S2(=O)=O)cc1	-21%
COc1cccc(CN2CCC3(COc4ccccc4C(=O)N3)C2)c1 (stereo not drawn)	i
CCC(CC)c1cc([C@H]2CN3CC[C@H]2C[C@@H]3COC(=O)Nc2ccc(C(C)(C)C)cc2)nc(-c2ccncc2)n1	1.3µM*
Cc1nc(-c2ccc(C(F)(F)F)cc2)cc([C@H]2CN3CC[C@H]2C[C@@H]3CNS(C)(=O)=O)n1	i
C=CCS(=O)(=O)N1CCCC(CCc2cccc(OC)c2)C1 (stereo not drawn)	-16%
COc1cc2c(cc1CCc1ccccc1)N(C(=O)c1ccn(C)n1)CC21CCN(C(C)=O)CC1	10µM*
O=C(N[C@@H]1[C@@H](Cc2ccccc2)[C@H]2OCC[C@@H]12)N1CCOCC1	-18%
CC(=O)NC[C@H]1C[C@@H]2CCN1C[C@@H]2c1cc(-c2ccccc2)nc(C)n1	i
CC(C)c1ccc(NS(=O)(=O)c2ccc3[nH]c(=O)ccc3c2)cc1	-2%
COCC[C@]1(O)CCN(C(=O)c2cccc(OCC(N)=O)c2)C[C@H]1C	-5%
O=C(O)c1ccccc1C(=O)N[C@H]1CO[C@H]2[C@@H]1OC[C@@H]2n1nnnc1Oc1ccc(-n2ccnc2)cc1	-4%

High-throughput results deposited in PubChem by National Center for Advancing Translational Sciences (NCATS).
